Bioassay records from PubChem.
A selection: hits, their analogues and other compounds. The true share with any hit is near 21%.
DRD3 antagonist – D3 dopamine receptor (human) antagonism; 2.5% of 360,000 active; AID 652054; max response, negative = inhibition, %; P35462; D3R cells, DiscoveRx beta-arrestin luminescence, antagonist mode; active compounds read low; in the data active = max response below about -50%; inconclusive = no clear call, values can overlap the other calls; note: % is set by controls: 0 for no effect and ±100 for the full control effect
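Cells expressing the human receptor were seeded at 1500 cells/well, incubated overnight at 37 degrees C in 5% CO2, then exposed to library compounds with dopamine controls for 90 minutes at 37 degrees C before luminescent detection.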
ClpP mod – qHTS Assay for Activators of ClpP; ATP-dependent Clp protease proteolytic subunit (Bacillus subtilis (strain 168)), P80244; purified B. subtilis ClpP, FRET peptide cleavage, 20 min; Potency, µM (doses to about 57.5 µM), inactives show at the highest dose activity change, negative = active; 1.9% of 340,000 active; AID 651965, 2013; active = well fitted falling curve with a large enough effect; inconclusive = small, poorly fitted or top-dose-only effect; inactive = no such curve, though single readings can be large or run the other way; note: potency is the fitted concentration of half-maximal effect; the source files actives as falling curves though it sought activators and does not explain the sign; nearly all actives have a fitted effect of over 65% in size
Target sequence (P80244 whole entry, looked up): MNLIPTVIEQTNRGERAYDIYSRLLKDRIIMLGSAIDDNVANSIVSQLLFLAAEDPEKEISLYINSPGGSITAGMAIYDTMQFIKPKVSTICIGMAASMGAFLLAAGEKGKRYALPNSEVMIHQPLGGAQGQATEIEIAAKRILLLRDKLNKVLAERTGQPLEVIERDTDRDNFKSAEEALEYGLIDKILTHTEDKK
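FRET quenching reversal measured ClpP activation: 10 microg/mL B. subtilis ClpP at pH 8 with the FRET-FV decapeptide, read at 430 nm after 320 nm excitation. The 20-min minus 0-min signal was scaled between DMSO/no-enzyme wells and ADEP (5.8 microM final).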
TDP1 cell CPT – DT40-hTDP1 cell growth loss with CPT | chicken DT40 Tdp1-/-;hTDP1 cells + 20 nM CPT, ATP luminescence, 48 h | Potency, µM (highest dose often 46.2 µM), inactives show at the top dose activity change, negative = growth inhibition, usual class: inhibitors | 12% of 420,000 active; note: potency is the fitted concentration of half-maximal effect; % is set by controls: 0 for no effect and ±100 for the full control effect; nearly all actives have a fitted effect of over 55% in size
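Chicken DT40 Tdp1-/- cells stably complemented with human TDP1 were seeded at 400 cells/well in medium containing 20 nM camptothecin, exposed to pin-transferred compounds, and grown at 37 °C for at least 48 hr. Viability was read as ATP luminescence.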
D3 ag – D3 dopamine receptor (human) agonism; D3R DiscoveRx beta-arrestin cells, luminescence, 90 min; max activation, %; 0.58% of 410,000 active; AID 652048; in the data active = max activation above about 30%; note: 0% is about no effect
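Agonist mode: compounds and dopamine controls were applied to plated cells for 90 min at 37 degrees C after an overnight attachment at 1500 cells/well. Luminescent read-out followed 30 - 60 minutes at room temperature with DiscoveRx detection reagent.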
DT40 TDP1 no CPT – qHTS for Inhibitors of human tyrosyl-DNA phosphodiesterase 1 (TDP1): qHTS in cells in absence of CPT | DT40 Tdp1-/- hTDP1 cells, no CPT, ATP luminescence, 48 h | Potency, µM (doses to about 46.2 µM), without a hit: at the highest dose activity change, negative = growth inhibition, most hits filed as inhibitors | 15% of 420,000 active | AID 686978, 2013; note: potency is the fitted concentration of half-maximal effect; % is set by controls: 0 for no effect and ±100 for the full control effect; nearly all actives have a fitted effect of over 55% in size
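A cellular qHTS used chicken DT40 cells lacking endogenous Tdp1 but carrying stably transfected human TDP1. Compounds were applied without camptothecin, and cell growth kinetics were judged by ATP-dependent luminescence after ≥48 hr.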
IL-1B inflam inh – inflammasome signaling inhibition, IL-1 beta readout; THP-1 LPS/ATP IL-1B secretion, AlphaLISA, 16 h; active compounds read low; activity change, % at 57.5 µM; 4.7% of 360,000 active; in the data active = activity change below about -50%; inconclusive = mostly about -30% to -49%; note: % is set by controls: 0 for no effect and ±100 for the full control effect
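Secreted IL-1B measured by AlphaLISA bead assay after 16 h compound exposure of THP-1 cells; compounds (final up to 57.5 uM) added 1 h before LPS (250 ng/mL) and ATP (1.25 mM) stimulation; lower signal means less secretion.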
* = called active by the depositor; ? = inconclusive; . = no result shown; [ ] = remark or other dose. Unless noted, calls come from the whole dose curve; as a rule, active = well fitted inhibition curve with a large enough effect; inconclusive = small, poorly fitted or top-dose-only effect; inactive = flat fitted curve, though single readings scatter.

SMILES	DRD3 antagonist	ClpP mod	TDP1 cell CPT	D3 ag	DT40 TDP1 no CPT	IL-1B inflam inh
O=C(COC(=O)c1c(Cl)cccc1Cl)NCC1CCCO1 (stereo not drawn)	2.4	-3.4%	7.5%	5.4	6.0%	-12.1
CN(CC(=O)Nc1ccccc1Br)C(=O)c1sccc1-c1ccccc1	-2.9	-1.2%	?	0.0	13µM*	2.7
CCOC(=O)c1cnc2ccc(OCC)cc2c1NCc1ccccc1	14.7	?	5.8µM*	48.3*	6.51µM*	?
CCOC(=O)/C=C1\CN(CCC(C)C)S(=O)(=O)c2ccccc21	0.0	0.6%	-4.9%	6.5	?	-2.0
Cc1cccc(N(CC(=O)NC2CCCC2)C(=O)c2csnn2)c1C	?	.	-15.2%	-2.3	3.8%	-4.2
Cc1cccc(N2CCN(C(=O)c3cc4n(n3)C(C(F)(F)F)CC(c3ccco3)N4)CC2)c1C (stereo not drawn)	9.9	2.3%	20.6µM*	9.3	14.6µM*	-54.8*
COc1ccc(CCNC(=O)Cc2ccc(Cl)cc2)cc1OC	11.0	1.7%	-1.2%	0.6	-16.7%	12.5
COCC(C)NCc1cc2ccc(OC)cc2nc1N1CCN(c2ccc(F)cc2)CC1 (stereo not drawn)	.	.	-5.8%[9.04 µM]	.	13µM*	.
CCNS(=O)(=O)c1ccc(CCC(=O)N2CCN(c3ccccc3F)CC2)cc1	14.8	-3.8%	-6.2%	1.7	-9.6%	23.4
CCOc1ccccc1N1CCN(C(=O)CCCN2C(=O)c3cccc4cccc(c34)C2=O)CC1	7.4	-11.9%	20.6µM*	0.5	20.6µM*	-15.6
O=C(NC1CCCc2ccccc21)c1cn2ccccc2n1 (stereo not drawn)	8.1	?	-11.2%	-1.3	?	13.3
CC(C)c1ccc(CN(C(=O)/C=C/c2ccco2)C2CCS(=O)(=O)C2)cc1 (stereo not drawn)	2.2	-1.5%	?	-19.0	?	-86.0*
Cc1ccc(C)c(N(C(=O)c2snc(C(N)=O)c2N)C(C(=O)NCC2CCCO2)c2ccc(C)o2)c1 (stereo not drawn)	7.1	0.4%	16.4µM*	4.6	10.3µM*	-3.1
Cc1cccc(OCCNc2cc(N3CCN(CCO)CC3)ccc2[N+](=O)[O-])c1	-57.7*	1.3%	?	-12.8	20.6µM*	0.0
COc1ccc(-c2[nH]ncc2CN2CCN(c3ccccn3)CC2)c(OC)c1	-26.4	.	-7.2%	-10.9	-13.3%	2.1
CC(=O)N1CCC(O)(c2ccc3c(c2)OCO3)CC1	-1.9	.	-8.8%	1.0	0.0%	19.9
Cc1ccccc1-c1cc(C(=O)Nc2sc(C)c(C)c2C(N)=O)c2ccccc2n1	56.3	-0.9%	16.4µM*	2.6	18.4µM*	-14.8
O=C(NNC(=O)C1[C@H]2CCCC[C@@H]12)Nc1cccc2ccccc12 (stereo partly drawn)	10.6	.	-10.9%	-6.0	?	1.9
Cc1cc(C)cc(Nc2cc(C(=O)NC3CCC(C)CC3)c3ccccc3n2)c1 (stereo not drawn)	.	-17.1%	?	-6.6	9.2µM*	.
Cc1ccc(S(=O)(=O)N(C)C)cc1NC(=O)COC(=O)/C(=C/c1ccc(F)cc1)c1cccs1	?	-0.2%	13µM*	-1.6	25.9µM*	-14.7
Nc1c(C(=O)NCc2ccco2)nnn1Cc1ccccc1	37.1	-2.9%	1.4%	7.9	-11.9%	-13.4
CCOCCN(C(=O)c1ccccc1Cl)c1cccc(C)c1C	-10.0	.	25.9µM*	-3.0	?	.
